Results from the antibiotic and cytotoxicity screens of Wong et al. (2023).
Hit rate of the full screen: of about 39,000 compounds, about 500 (1.3%) were called active. The entries come from a sample that favours actives as a whole.

Each molecule was assayed on S. aureus RN4220 (assay: growth inhibition call (relative growth <= 0.2)). Settings: 50 µM.

Structure (SMILES) | growth inhibition call
Cc1noc(C)c1NC(=O)N(C)C[C@@H]1OCCCC[C@@H](C)Oc2ccc(NC(=O)Nc3ccc(F)cc3)cc2C(=O)N([C@@H](C)CO)C[C@H]1C | inactive
CC(C)NC(=O)N(C)C[C@H]1Oc2ccc(NC(=O)Nc3ccc4c(c3)OCO4)cc2CC(=O)N([C@@H](C)CO)C[C@H]1C | inactive
CN(C)[C@@H]1C(=O)[C@@H](C(N)=O)C(=O)[C@@]2(O)C(=O)[C@H]3C(=O)c4c(O)cccc4C[C@H]3C[C@@H]12 | inactive
C[C@H]1CN([C@@H](C)CO)C(=O)Cc2cc(NC(=O)CCCCCC(=O)Nc3ccccc3N)ccc2O[C@@H]1CN(C)C(=O)Nc1ccc(C(F)(F)F)cc1 | inactive
C[C@@H]1CN([C@@H](C)CO)S(=O)(=O)c2ccc(C#CCN(C)C)cc2O[C@@H]1CN(C)S(C)(=O)=O | inactive
C[C@H](CO)N1C[C@H](C)[C@@H](CN(C)CC2CC2)Oc2ccc(NS(=O)(=O)c3cccs3)cc2C1=O | inactive
C[C@H]1CN([C@@H](C)CO)S(=O)(=O)c2ccc(C#Cc3ccccc3)cc2O[C@H]1CN(C)C(=O)CN(C)C | active
CN(C)[C@@H]1C(=O)[C@@H](C(N)=O)C(=O)[C@@]2(O)C(=O)[C@@H]3C(=O)c4c(O)c(NC(=O)CN5CCCC5)cc(F)c4C[C@H]3C[C@@H]12 | active
C[C@@H]1CN([C@H](C)CO)C(=O)c2cccc(NS(C)(=O)=O)c2O[C@H]1CN(C)Cc1ccc(C(=O)O)cc1 | inactive
C(=N\C1CCCCCCCCCCC1)/c1ccco1 | inactive
C[C@H](CO)N1C[C@H](C)[C@@H](CN(C)Cc2ccc(C(=O)Nc3ccccc3N)cc2)Oc2c(NS(=O)(=O)c3cn(C)cn3)cccc2C1=O | inactive
C[C@@H]1CN([C@@H](C)CO)C(=O)CCCn2nncc2CO[C@H]1CN(C)C(=O)Nc1ccc(C(C)(C)C)cc1 | inactive
O=C(C[C@@H]1CC[C@H]2[C@@H](COC[C@H](O)CN2C(=O)Nc2cccc(Cl)c2)O1)NCc1ccccc1F | active
NCCOB(c1ccccc1)c1ccccc1 | inactive
CC[C@H](C)[C@H]1O[C@]2(C=C[C@@H]1C)C[C@@H]1C[C@@H](C/C=C(\C)[C@@H](O[C@H]3C[C@H](OC)[C@@H](O[C@H]4C[C@H](OC)[C@@H](NC(C)=O)[C@H](C)O4)[C@H](C)O3)[C@@H](C)/C=C/C=C3\CO[C@@H]4[C@H](O)C(C)=C[C@@H](C(=O)O1)[C@]34O)O2 | inactive
N[C@@H]1CN(c2c(F)cc3c(=O)c(C(=O)O)cn([C@@H]4C[C@@H]4F)c3c2Cl)CC12CC2 | inactive
NC(=O)[C@H]1[C@@H]2C(=O)O[C@@H](c3ccccc3)[C@@H](c3ccccc3)N2[C@@H](c2ccccc2OCCO)[C@]12C(=O)Nc1ccc(C#CC3=CCCCC3)cc12 | inactive
COc1ccc(NC(=O)Nc2ccc3c(c2)C(=O)N([C@@H](C)CO)C[C@@H](C)[C@@H](CN(C)Cc2ccc(Oc4ccccc4)cc2)O3)cc1 | inactive
COc1cc(OC)c(C(C)=O)c(O)c1C | inactive
C[C@H]1CN([C@@H](C)CO)C(=O)c2cc(NS(C)(=O)=O)ccc2O[C@@H]1CN(C)C(=O)Nc1ccc(F)cc1 | inactive
C[C@@H]1CN([C@H](C)CO)C(=O)c2cccc(NC(=O)c3cnccn3)c2O[C@@H]1CN(C)S(=O)(=O)c1ccc(F)cc1 | inactive
CN(C)C(=O)C[C@@H]1CC[C@@H](NC(=O)C2CC2)[C@@H](CO)O1 | inactive
CN(C)CCC=C1c2ccccc2COc2ccccc21.Cl | inactive
CCCN(C)C[C@@H]1OCCCC[C@@H](C)Oc2ccc(NC(=O)c3ccccc3)cc2C(=O)N([C@H](C)CO)C[C@@H]1C | inactive
CCCCC/C=C/CCC(=O)N[C@H]1[C@H](Oc2c3cc4cc2Oc2ccc(cc2Cl)[C@@H](O[C@@H]2O[C@H](CO)[C@@H](O)[C@H](O)[C@H]2NC(C)=O)[C@@H]2NC(=O)[C@H](NC(=O)[C@@H]4NC(=O)[C@H]4NC(=O)[C@@H](Cc5ccc(c(Cl)c5)O3)NC(=O)[C@H](N)c3ccc(O)c(c3)Oc3cc(O)cc4c3)c3ccc(O)c(c3)-c3c(O[C@H]4O[C@H](CO)[C@@H](O)[C@H](O)[C@@H]4O)cc(O)cc3[C@@H](C(=O)O)NC2=O)O[C@H](CO)[C@@H](O)[C@@H]1O | active

Structure (SMILES) | growth inhibition call
O=C(NC(CO)C(O)c1ccc([N+](=O)[O-])cc1)C(Cl)Cl (stereo not given) | active
C[C@@H]1CN([C@H](C)CO)C(=O)c2cc(NS(=O)(=O)c3ccc(F)cc3)ccc2O[C@H]1CN(C)S(=O)(=O)c1cccs1 | inactive
CN(C)c1cc(NC(=O)CNC(C)(C)C)c(O)c2c1C[C@H]1C[C@H]3[C@H](N(C)C)C(=O)[C@@H](C(N)=O)C(=O)[C@@]3(O)C(=O)[C@H]1C2=O | inactive
COc1ccc2c3c([nH]c2c1)[C@@H](CO)N(Cc1ccc(cc1)Cl)C[C@]13CCN(CCc2ccccc2)CC1 | active
COc1ccc(S(=O)(=O)Nc2ccc3c(c2)[C@H]2C[C@@H](CC(=O)NCC4CC4)O[C@H](CO)[C@H]2O3)cc1 | inactive
CO[C@H]1/C=C\O[C@@]2(C)Oc3c(C)c(O)c4c(O)c(c(/C=N/N=C/N5CCCCC5)c(O)c4c3C2=O)NC(=O)/C(C)=C\C=C/[C@H](C)[C@H](O)[C@@H](C)[C@@H](O)[C@@H](C)[C@H](OC(C)=O)[C@@H]1C | active
OCC(O)C(O)C(O)C(O)CO (stereo not given) | inactive
O=C(C[C@H]1CC[C@H]2[C@@H](COC[C@@H](O)CN2C(=O)Nc2cccc(Cl)c2)O1)NCCCN1CCOCC1 | inactive
Cn1c(=O)c2c(nc(SCSc3nc4c(c(=O)n(C)c(=O)n4C)n3C)n2C)n(C)c1=O | inactive
O=c1[nH]cccc1F | inactive
CC1(C)S[C@@H]2[C@H](NC(=O)[C@H](NC(=O)N3CCNC3=O)c3ccccc3)C(=O)N2[C@H]1C(=O)O | inactive
CCCC1CC(C(=O)NC(C(C)Cl)C2OC(SC)C(O)C(O)C2O)N(C)C1.Cl (stereo not given) | active
COCCNC(=O)c1cn(C)nc1OC | inactive
C[N+](C)(C)CCCCNC(=O)[C@@H]1C[C@@H]2C(=O)N[C@@H](CCCC[N+](C)(C)C)C(=O)N2[C@@H]1c1cccc(OCCO)c1 | inactive
c1ccc(Nc2nc(-c3ccccc3)nc3ccccc23)cc1 | inactive
COc1ccc(NC(=O)Nc2ccc3c(c2)C(=O)N([C@@H](C)CO)C[C@@H](C)[C@@H](CN(C)C(=O)CCC(F)(F)F)OCCCC[C@@H](C)O3)cc1 | inactive
C[C@H](CO)N1C[C@H](C)[C@H](CN(C)S(=O)(=O)c2ccc(Cl)cc2)Oc2ccc(N(C)C)cc2CC1=O | inactive
CON=C(C(=O)NC1C(=O)N2C(C(=O)[O-])=C(COC(C)=O)CSC12)c1csc(N)n1.[Na+] (stereo not given) | active
COc1ccc2c3c([nH]c2c1)[C@H](CO)N(C[C@]13CN(CC2CCCCC2)C1)C(=O)Nc1cccc(c1)F | active
C[C@H]1CC/C=C\[C@H]2O[C@@]34C=CCN(c5ccc6ccccc6c5)C(=O)[C@H]3N(CCCO)C(=O)[C@@H]4[C@@H]2C(=O)O1 | inactive
O=C(C[C@H]1CC[C@H]2[C@@H](COC[C@@H](O)CN2S(=O)(=O)c2ccc(Cl)cc2)O1)NCC1CCCCC1 | inactive
CC1(C)C(=O)NCCN1C(=O)Cc1ccccc1 | inactive
COc1ccc2c3c([nH]c2c1)[C@@H](CO)N(Cc1ccc(cc1)Cl)C[C@]13CN(CCc2ccccc2)C1 | active
Cc1ccc(S(=O)(=O)N(C)C[C@@H]2OCCCC[C@@H](C)Oc3ccc(NS(C)(=O)=O)cc3C(=O)N([C@H](C)CO)C[C@@H]2C)cc1 | inactive
COc1ccc(S(=O)(=O)Nc2ccc3c(c2)CC(=O)N([C@H](C)CO)C[C@H](C)[C@H](CN(C)Cc2ccc(Cl)c(Cl)c2)O3)cc1 | inactive

Structure (SMILES) | growth inhibition call
Cc1ccc(S(=O)(=O)N(C)C[C@H]2OCCCC[C@@H](C)Oc3ccc(NC(=O)CCCCCC(=O)Nc4ccccc4N)cc3C(=O)N([C@H](C)CO)C[C@@H]2C)cc1 | inactive
C[C@@H]1CCCCO[C@@H](CN(C)S(=O)(=O)c2cccs2)[C@H](C)CN([C@H](C)CO)C(=O)c2cc(NC(=O)c3ccccc3)ccc2O1 | inactive
C[C@H](CO)N1C[C@H](C)[C@H](CN(C)C(=O)CCCN(C)C)OCCCC[C@H](C)Oc2ccc(NS(C)(=O)=O)cc2C1=O | inactive
COc1ccc(/C=C/CN2CCC(C(=O)N[C@@H](c3ccc(F)cc3)c3ccc4ccccc4n3)CC2)cc1 | inactive
COc1ccccc1NC(=O)Nc1ccc2c(c1)OC[C@@H](C)N(Cc1ccccc1Cl)C[C@@H](C)[C@H](OC)CN(C)C2=O | inactive
C[C@@H]1CN([C@@H](C)CO)C(=O)c2cccc(NC(=O)Nc3ccc(C(F)(F)F)cc3)c2O[C@@H]1CN(C)C(=O)Nc1ccccc1 | active
COCC#Cc1cnc2c(c1)C(=O)N([C@H](C)CO)C[C@H](C)[C@@H](CN(C)S(=O)(=O)c1cn(C)cn1)O2 | inactive
O=C(C[C@H]1CC[C@@H]2[C@H](COC[C@@H](O)CN2C(=O)Nc2cccc(Cl)c2)O1)NCCCN1CCOCC1 | active
C[C@@H]1CCCCO[C@@H](CN(C)C(=O)c2ccccc2)[C@@H](C)CN([C@@H](C)CO)C(=O)c2cc(NC(=O)Nc3ccc(C(F)(F)F)cc3)ccc2O1 | inactive
CCN(CC)CCOc1ccc(C(=C(Cl)c2ccccc2)c2ccccc2)cc1.O=C(O)CC(O)(CC(=O)O)C(=O)O | inactive
Cc1nccn1-c1ccc(CN)cc1 | inactive
CCOc1cc(OCC)cc(C(=O)N[C@@H](Cc2ccc(-n3cc(CCC(=O)NO)nn3)cc2)C(=O)OC)c1 | inactive
Cc1noc(C)c1S(=O)(=O)Nc1cccc2c1O[C@@H](CN(C)S(=O)(=O)c1ccccc1)[C@@H](C)CN([C@H](C)CO)C2=O | inactive
CCCN(C)C[C@H]1OCCCC[C@@H](C)Oc2ccc(NC(=O)Nc3ccc(C(F)(F)F)cc3)cc2C(=O)N([C@H](C)CO)C[C@H]1C | inactive
Cc1n[nH]c(=S)[nH]c1=O | inactive
C[C@@H]1CN([C@@H](C)CO)C(=O)CCCn2nncc2CO[C@H]1CN(C)C(=O)Nc1cccc(C(F)(F)F)c1 | inactive
C[C@H](CO)N1C[C@H](C)[C@H](CN(C)C(=O)Cc2ccccc2)OCCCC[C@H](C)Oc2ccc(NS(=O)(=O)c3ccc(F)cc3)cc2C1=O | inactive
CN1CC2(COC2)OCCS1(=O)=O | inactive
CCOC(=O)OC(C)OC(=O)C1N2C(=O)C(NC(=O)C(N)c3ccccc3)C2SC1(C)C.Cl (stereo not given) | active
C[C@@H]1CCCCO[C@@H](CN(C)C(=O)NC2CCCCC2)[C@@H](C)CN([C@H](C)CO)C(=O)c2cc(NC(=O)Nc3cccc4ccccc34)ccc2O1 | inactive
Cc1c2oc3c(C)ccc(C(=O)N[C@@H]4C(=O)N[C@@H](C(C)C)C(=O)N5CCC[C@H]5C(=O)N(C)CC(=O)N(C)[C@@H](C(C)C)C(=O)O[C@@H]4C)c3nc-2c(C(=O)N[C@@H]2C(=O)N[C@@H](C(C)C)C(=O)N3CCC[C@H]3C(=O)N(C)CC(=O)N(C)[C@@H](C(C)C)C(=O)O[C@@H]2C)c(N)c1=O | active
COC(=O)c1c(C)c2c(c(C)c1OC)OC(=O)c1c(C)c(Cl)c(OC)c(Cl)c1O2 | inactive
CO[C@@H]1CN(C)C(=O)c2cc(NS(C)(=O)=O)ccc2OC[C@@H](C)N(C(=O)C2CCCCC2)C[C@H]1C | inactive
C[C@H]1CN([C@@H](C)CO)C(=O)c2cc(NC(=O)Cc3ccccc3)ccc2O[C@H]1CN(C)C(=O)Nc1cccc2ccccc12 | inactive
C[C@H](CO)N1C[C@H](C)[C@H](CN(C)C(=O)CN(C)C)Oc2cc(C#Cc3ccccc3)ccc2S1(=O)=O | active
